Assay outcomes as filed in PubChem.
Most compounds without a hit are left out; they make up all but 0.98% or so of the library.
RTF Ca sens inh – cardiac RTF calcium desensitization. P19429+P45379. IANBD-labeled cardiac RTF, Ca2+ fluorescence. inhibition, % at 7.15 µM. 340,000 tested, 0.12% active;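 active means inhibition above the mean inhibition of all tested compounds plus 3 SD, cut at about 17% in these data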;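 further: assay run at fixed EC70 calcium of 1.6 mM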
Keap1 Nrf2 FP – inhibitors of human Keap1-Nrf2 protein-protein interaction | Q14145 | Keap1 Kelch-Nrf2 peptide fluorescence polarization, 1536-well | inhibition, % at 9.4 µM | 340,000 tested, 0.15% active | AID 504523; in the data active means inhibition above about 12%;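 further: human Keap1 Kelch domain with fluorescein labeled Nrf2 9mer peptide probe; 0% = neutral control wells and 100% = peptide positive control; higher means more block of Keap1 binding to Nrf2 peptide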
Target sequence (Q14145 whole entry, looked up, the tested form may be a part): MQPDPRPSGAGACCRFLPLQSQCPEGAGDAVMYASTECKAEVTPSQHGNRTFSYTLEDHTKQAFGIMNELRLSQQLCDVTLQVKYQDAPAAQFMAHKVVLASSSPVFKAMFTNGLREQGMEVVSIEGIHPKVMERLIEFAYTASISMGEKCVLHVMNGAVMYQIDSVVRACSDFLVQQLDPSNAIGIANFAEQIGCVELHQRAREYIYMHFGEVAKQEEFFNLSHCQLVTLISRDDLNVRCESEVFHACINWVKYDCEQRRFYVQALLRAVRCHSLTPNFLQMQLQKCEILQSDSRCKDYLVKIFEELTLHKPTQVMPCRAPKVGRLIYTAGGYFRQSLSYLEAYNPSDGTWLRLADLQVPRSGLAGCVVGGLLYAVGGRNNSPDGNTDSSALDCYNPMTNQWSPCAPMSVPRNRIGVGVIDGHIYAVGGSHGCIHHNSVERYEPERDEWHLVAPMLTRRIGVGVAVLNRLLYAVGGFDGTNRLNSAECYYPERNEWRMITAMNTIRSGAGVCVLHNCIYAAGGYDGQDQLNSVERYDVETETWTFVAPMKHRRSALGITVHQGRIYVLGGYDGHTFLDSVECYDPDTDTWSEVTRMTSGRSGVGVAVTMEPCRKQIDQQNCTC
LANA-H2B inh – blocks KSHV LANA binding to histone H2A/H2B. Q9QR71. cell-free LANA-H2A/H2B peptide, fluorescence polarization. inhibition, % (concentration not given with the values). 320,000 tested, 0.6% active. AID 2629; in the data active means inhibition mostly above about 10%, no sharp cut-off; inactive means mostly below about 6.7%
cardiac RTF act – cardiac RTF calcium sensitization; 340,000 tested, 0.24% active; activation, % at 7.2 µM; AID 493008; IANBD-labeled TnC RTF fluorescence at EC20 calcium; 0% EC20 calcium, 100% full calcium; P19429+P45379;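 active means activation above the mean over all tested compounds plus 3 SD, cut at about 30% in these data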;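 further: rise in fluorescence read as greater calcium sensitivity of cardiac thin filaments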
LANA DNA inh – KSHV C-LANA DNA binding inhibition; MBP-C-LANA/FAM-LBS DNA binding, fluorescence polarization; inhibition, % at 9 µM; 340,000 tested, 0.078% active; AID 504423;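 active means highest replicate inhibition at or above 60% at 9 µM, even if other replicates fall short; inactive means all replicates below 60% inhibition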;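 further: 0% = neutral control wells and 100% = 4 µM acridine orange control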
An asterisk follows results filed as active.

For COc1ccc(C2c3c(n[nH]c3C)CC(C)(O)C2C(C)=O)cc1OC (configuration not stated) the results were RTF Ca sens inh -13, Keap1 Nrf2 FP 4, LANA-H2B inh 10*, cardiac RTF act 8 and LANA DNA inh 1.
`O=C(O)/C(=C\c1cccc(OCc2ccccc2)c1)c1ccc(F)cc1` gave RTF Ca sens inh 11, Keap1 Nrf2 FP 0, LANA-H2B inh 10*, cardiac RTF act 8 and LANA DNA inh 0.
CC(C)=CCC/C(C)=C/CC/C(C)=N/O was read as RTF Ca sens inh -10, Keap1 Nrf2 FP -1, LANA-H2B inh 12*, cardiac RTF act 4 and LANA DNA inh -2.
`COC(=O)C(Cc1ccccc1)NC(=O)CCC(=O)NC(C)CCc1ccccc1` (configuration not stated) gave RTF Ca sens inh -10, Keap1 Nrf2 FP -5, LANA-H2B inh 14*, cardiac RTF act 6 and LANA DNA inh -1.
For CCOc1ncccc1C(=O)OCC(=O)Nc1ccc2c(c1)OCCO2 the results were RTF Ca sens inh -1, Keap1 Nrf2 FP -5, cardiac RTF act 0 and LANA DNA inh -2.
For Cc1ccc(Cl)cc1N1CCN(C(=O)C2CCN(S(C)(=O)=O)CC2)CC1 the results were RTF Ca sens inh -7, Keap1 Nrf2 FP -5, LANA-H2B inh 13*, cardiac RTF act 14 and LANA DNA inh 0.
Screening COc1ccc(N2CCN(C(=O)C3CCCN(S(=O)(=O)c4ccc(C)cc4)C3)CC2)cc1 (configuration not stated) returned RTF Ca sens inh -15, Keap1 Nrf2 FP -5, LANA-H2B inh 26*, cardiac RTF act -3 and LANA DNA inh 0.
Screening O=C(c1cccc([N+](=O)[O-])c1)c1ccc2[nH]c(=O)[nH]c2c1 returned RTF Ca sens inh -13, Keap1 Nrf2 FP -6, LANA-H2B inh -3, cardiac RTF act 7 and LANA DNA inh 1.
Screening O=C(CSc1ncn[nH]1)Nc1cccc(S(=O)(=O)N2CCCCCC2)c1 returned RTF Ca sens inh -2, Keap1 Nrf2 FP -1, LANA-H2B inh 2, cardiac RTF act 3 and LANA DNA inh -2.
For COc1cc(/C=C2\SC(=S)N(NC(=O)c3cccnc3)C2=O)ccc1O the results were RTF Ca sens inh -7, Keap1 Nrf2 FP -20, LANA-H2B inh -2, cardiac RTF act 7 and LANA DNA inh -12.
Screening CC(Sc1ncccn1)C(=O)NC1(C#N)CCCCC1 (configuration not stated) returned RTF Ca sens inh 3, Keap1 Nrf2 FP -4, LANA-H2B inh 18*, cardiac RTF act 4 and LANA DNA inh 1.
Cc1cc(C(=O)NC(CC(C)C)C(=O)O)cc(C)c1[N+](=O)[O-] (configuration not stated) was read as RTF Ca sens inh -5, Keap1 Nrf2 FP 1, LANA-H2B inh 25*, cardiac RTF act 15 and LANA DNA inh -3.
O=C(CN1CCN(S(=O)(=O)N2CCCCC2)CC1)Nc1ccc(Cl)c(Cl)c1 was read as RTF Ca sens inh -1, Keap1 Nrf2 FP -3, LANA-H2B inh 45*, cardiac RTF act -5 and LANA DNA inh -1.
For COc1cccc(C(=O)O/N=C(\N)c2ccccn2)c1OC the results were RTF Ca sens inh -9, Keap1 Nrf2 FP -2, LANA-H2B inh 1, cardiac RTF act 1 and LANA DNA inh 0.
Screening CCOc1ccc(CCn2c(-c3ccco3)nc3ccccc3c2=O)cc1OCC returned RTF Ca sens inh -5, Keap1 Nrf2 FP -3, LANA-H2B inh 11*, cardiac RTF act 2 and LANA DNA inh 1.
COc1ccc(-c2cc(C(F)(F)F)c3c(n2)sc2c(O)cc(=O)[nH]c23)c(OC)c1 was read as RTF Ca sens inh -70, Keap1 Nrf2 FP -74, LANA-H2B inh -10, cardiac RTF act 38* and LANA DNA inh 1.
Screening CC(=O)N(C(C)=O)N1C(=O)c2cccc3c(N4CCOCC4)ccc(c23)C1=O returned RTF Ca sens inh -45, Keap1 Nrf2 FP -3, LANA-H2B inh 55*, cardiac RTF act 25 and LANA DNA inh 15.
For Cc1c(C)c2ccc(OCC(=O)N(C)C)c(C)c2oc1=O the results were RTF Ca sens inh 1, Keap1 Nrf2 FP 0, LANA-H2B inh 1, cardiac RTF act -4 and LANA DNA inh 1.
`O=S(=O)(O)c1cccc2cccc(Nc3ccccc3)c12` gave RTF Ca sens inh -10, Keap1 Nrf2 FP 4, LANA-H2B inh 3, cardiac RTF act 2 and LANA DNA inh 96*.
CCC(NC(=S)NC1CCCCC1)c1ccc(C(C)C)cc1 (configuration not stated) was read as RTF Ca sens inh 0, Keap1 Nrf2 FP -1, LANA-H2B inh 3, cardiac RTF act -5 and LANA DNA inh 0.
